Of roughly 7,900 targets only a part is listed; those with a hit were picked by preference. About 0.6% of all pairs of compound and target were hits.
Assays:
Assay in all cases: log2 fold change, soluble protein after heating vs DMSO (PISA); higher = thermal stabilisation; K562 cells, 10 uM, 30 min; active = over 0.2 and 3.5 SD of the protein, either way, in both replicates (recomputed)
[1] = compound: COC1=CC=C(C=C1)CN2C=CC3=C2C=C(C=C3)C(=O)NO
In short: (§1)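 Aliquots of K562 cells (2×10^6 cells/mL) treated with 10 μM compound for 30 min were heated for 3 min over 48°C-58°C. After pooling and extraction in PBS with 0.5% NP-40 at 4°C, soluble protein from a 21,000xg, 90 min spin was quantified by TMTpro 16plex LC-MS/MS with channel sums equalised. Thermal stability is expressed against control samples, from duplicates, as a log2 fold change.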

filanesib = compound: CON(C)C(=O)N1N=C(c2cc(F)ccc2F)S[C@@]1(CCCN)c1ccccc1 [filanesib]
In short: as §1

zotarolimus = compound: CO[C@H]1C[C@@H]2CC[C@@H](C)[C@@](O)(O2)C(=O)C(=O)N2CCCC[C@H]2C(=O)O[C@H]([C@H](C)C[C@@H]2CC[C@H](n3cnnn3)[C@H](OC)C2)CC(=O)[C@H](C)/C=C(\C)[C@@H](O)[C@@H](OC)C(=O)[C@H](C)C[C@H](C)/C=C/C=C/C=C/1C [zotarolimus]
In short: as §1

idasanutlin = compound: COc1cc(C(=O)O)ccc1NC(=O)[C@@H]1N[C@@H](CC(C)(C)C)[C@](C#N)(c2ccc(Cl)cc2F)[C@H]1c1cccc(Cl)c1F [idasanutlin]
In short: as §1

alisertib = compound: COc1cc(Nc2ncc3c(n2)-c2ccc(Cl)cc2C(c2c(F)cccc2OC)=NC3)ccc1C(=O)O [alisertib]
In short: as §1

[2] = compound: COc1cc2nc(-c3cc(F)ccc3O)nc(N[C@@H]3CNC[C@H]3C(C)(C)O)c2cc1OC
In short: as §1

gefitinib = compound: COc1cc2ncnc(Nc3ccc(F)c(Cl)c3)c2cc1OCCCN1CCOCC1 [gefitinib]
In short: as §1

[3] = compound: COc1cccc2cc(-c3nc([C@H]4CC[C@H](C(=O)O)CC4)n4ncnc(N)c34)[nH]c12
In short: as §1

lapatinib = compound: CS(=O)(=O)CCNCc1ccc(-c2ccc3ncnc(Nc4ccc(OCc5cccc(F)c5)c(Cl)c4)c3c2)o1 [lapatinib]
In short: as §1

pictilisib = compound: CS(=O)(=O)N1CCN(Cc2cc3nc(-c4cccc5[nH]ncc45)nc(N4CCOCC4)c3s2)CC1 [pictilisib]
In short: as §1

[4] = compound: CS(=O)(=O)c1ccc(-c2cnc(N)c(C(=O)Nc3ccccc3)n2)cc1
In short: as §1

crizotinib = compound: C[C@@H](Oc1cc(-c2cnn(C3CCNCC3)c2)cnc1N)c1c(Cl)ccc(F)c1Cl [crizotinib]
In short: as §1

[5] = compound: C[C@@H]1COCCN1C2=NC(=NC(=C2)C3(CC3)S(=O)(=O)C)C4=C5C=CNC5=CC=C4
In short: as §1

[6] = compound: C[C@H](C1=CC=C(C=C1)C(=O)NC2=C3C=CNC3=NC=C2)N
In short: as §1

duvelisib = compound: C[C@H](Nc1ncnc2nc[nH]c12)c1cc2cccc(Cl)c2c(=O)n1-c1ccccc1 [duvelisib]
In short: as §1

gandotinib = compound: Cc1cc(Nc2cc(CN3CCOCC3)c3nc(C)c(Cc4ccc(Cl)cc4F)n3n2)n[nH]1 [gandotinib]
In short: as §1

tozasertib = compound: Cc1cc(Nc2cc(N3CCN(C)CC3)nc(Sc3ccc(NC(=O)C4CC4)cc3)n2)n[nH]1 [tozasertib]
In short: as §1

[7] = compound: Cc1cc(SCc2sc(-c3ccc(C(F)(F)F)cc3)nc2C)ccc1OCC(=O)O
In short: as §1

doramapimod = compound: Cc1ccc(-n2nc(C(C)(C)C)cc2NC(=O)Nc2ccc(OCCN3CCOCC3)c3ccccc23)cc1 [doramapimod]
In short: as §1

ispinesib = compound: Cc1ccc(C(=O)N(CCCN)[C@@H](c2nc3cc(Cl)ccc3c(=O)n2Cc2ccccc2)C(C)C)cc1 [ispinesib]
In short: as §1

Measured: log2 fold change

SEC31A (UniProt O94979)
Sequence of UniProt O94979 (O94979 whole entry, looked up): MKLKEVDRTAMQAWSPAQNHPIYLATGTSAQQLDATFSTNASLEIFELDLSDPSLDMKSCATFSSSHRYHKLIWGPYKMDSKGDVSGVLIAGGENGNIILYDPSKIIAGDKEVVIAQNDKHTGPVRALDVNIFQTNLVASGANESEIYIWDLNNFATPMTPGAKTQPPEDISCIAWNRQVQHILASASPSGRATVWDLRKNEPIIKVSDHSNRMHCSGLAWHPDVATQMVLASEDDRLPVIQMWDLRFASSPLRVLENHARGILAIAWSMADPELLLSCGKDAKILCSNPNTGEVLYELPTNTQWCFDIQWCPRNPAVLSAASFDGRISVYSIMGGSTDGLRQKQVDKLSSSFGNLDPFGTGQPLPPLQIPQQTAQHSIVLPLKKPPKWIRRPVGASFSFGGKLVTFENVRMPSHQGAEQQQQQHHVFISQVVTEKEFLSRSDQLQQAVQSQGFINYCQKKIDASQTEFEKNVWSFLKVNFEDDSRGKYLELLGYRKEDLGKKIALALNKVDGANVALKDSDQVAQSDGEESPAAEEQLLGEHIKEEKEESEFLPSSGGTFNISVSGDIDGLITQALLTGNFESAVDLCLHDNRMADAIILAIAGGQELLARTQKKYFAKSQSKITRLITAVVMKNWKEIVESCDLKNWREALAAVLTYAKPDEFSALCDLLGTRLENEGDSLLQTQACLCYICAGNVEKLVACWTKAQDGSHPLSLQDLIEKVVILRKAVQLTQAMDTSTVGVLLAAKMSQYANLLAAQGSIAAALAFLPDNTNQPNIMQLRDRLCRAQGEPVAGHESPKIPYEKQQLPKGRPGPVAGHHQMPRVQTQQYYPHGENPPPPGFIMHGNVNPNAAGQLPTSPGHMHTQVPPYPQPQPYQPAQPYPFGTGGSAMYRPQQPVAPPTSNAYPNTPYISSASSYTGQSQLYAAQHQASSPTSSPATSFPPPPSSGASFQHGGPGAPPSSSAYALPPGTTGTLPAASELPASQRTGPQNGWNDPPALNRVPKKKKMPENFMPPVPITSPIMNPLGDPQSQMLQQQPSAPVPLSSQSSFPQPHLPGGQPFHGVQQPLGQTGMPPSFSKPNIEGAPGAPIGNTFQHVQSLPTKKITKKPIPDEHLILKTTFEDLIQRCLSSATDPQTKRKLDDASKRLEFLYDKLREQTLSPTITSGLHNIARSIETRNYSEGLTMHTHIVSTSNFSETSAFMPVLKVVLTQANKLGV
inactive: [1] 0.01 | filanesib 0.063 | zotarolimus 0.029 | idasanutlin -0.039 | alisertib 0.006 | [2] 0.211 | gefitinib 0.008 | [3] -0.01 | lapatinib -0.036 | pictilisib -0.002 | [4] 0.045 | crizotinib -0.011 | [5] 0.007 | [6] 0.084 | duvelisib 0.004 | gandotinib -0.158 | tozasertib 0.049 | [7] 0.064 | doramapimod 0 | ispinesib 0.034

RAB8B (UniProt Q92930)
Sequence of UniProt Q92930 (Q92930 whole entry, looked up): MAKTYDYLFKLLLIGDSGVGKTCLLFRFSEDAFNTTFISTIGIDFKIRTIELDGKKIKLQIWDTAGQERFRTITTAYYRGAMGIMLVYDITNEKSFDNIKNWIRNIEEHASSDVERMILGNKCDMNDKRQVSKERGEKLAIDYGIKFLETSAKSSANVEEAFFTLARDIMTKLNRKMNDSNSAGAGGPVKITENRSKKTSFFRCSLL
inactive: [1] 0.258 | filanesib -0.076 | zotarolimus 0.045 | idasanutlin -0.017 | alisertib -0.035 | [2] -0.064 | gefitinib 0.021 | [3] -0.076 | lapatinib 0.023 | pictilisib -0.096 | [4] -0.212 | crizotinib 0 | [5] -0.046 | [6] -0.345 | duvelisib -0.028 | gandotinib -0.086 | tozasertib -0.076 | [7] 0.005 | doramapimod 0.034 | ispinesib 0.01

SART3, A0A499FI31
inactive: [1] 0.059 | filanesib -0.036 | zotarolimus 0.054 | idasanutlin -0.044 | alisertib -0.042 | [2] -0.192 | gefitinib -0.019 | [3] -0.019 | lapatinib 0.016 | pictilisib -0.083 | [4] -0.011 | crizotinib 0.097 | [5] 0.049 | [6] -0.124 | duvelisib 0.012 | gandotinib -0.056 | tozasertib 0.078 | [7] 0.051 | doramapimod -0.03 | ispinesib 0.038

RNPS1 (UniProt Q15287)
Sequence of UniProt Q15287 (Q15287 whole entry, looked up): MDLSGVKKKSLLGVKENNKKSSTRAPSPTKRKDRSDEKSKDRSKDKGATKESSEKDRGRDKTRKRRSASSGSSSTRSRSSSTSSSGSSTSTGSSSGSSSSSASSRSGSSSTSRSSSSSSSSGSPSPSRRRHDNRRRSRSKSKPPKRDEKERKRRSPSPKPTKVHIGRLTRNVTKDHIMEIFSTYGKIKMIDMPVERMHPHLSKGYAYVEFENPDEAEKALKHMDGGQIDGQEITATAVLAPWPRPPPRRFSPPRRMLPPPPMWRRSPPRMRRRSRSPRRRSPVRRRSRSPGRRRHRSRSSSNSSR
inactive: [1] 0.062 | filanesib 0.13 | zotarolimus -0.014 | idasanutlin 0.274 | alisertib 0.024 | [2] -0.073 | gefitinib 0.04 | [3] -0.005 | lapatinib 0.075 | pictilisib -0.001 | [4] 0.018 | crizotinib -0.109 | [5] 0.114 | [6] -0.019 | duvelisib -0.091 | gandotinib 0.089 | tozasertib 0.108 | [7] -0.028 | doramapimod -0.104 | ispinesib 0.042

RAB33B (UniProt Q9H082)
Sequence of UniProt Q9H082 (Q9H082 whole entry, looked up): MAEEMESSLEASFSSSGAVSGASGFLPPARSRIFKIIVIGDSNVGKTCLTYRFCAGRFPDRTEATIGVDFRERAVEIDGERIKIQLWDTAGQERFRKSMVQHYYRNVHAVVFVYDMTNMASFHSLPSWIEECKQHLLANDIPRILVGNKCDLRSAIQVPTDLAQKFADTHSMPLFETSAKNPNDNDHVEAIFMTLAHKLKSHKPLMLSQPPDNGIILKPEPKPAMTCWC
inactive: [1] -0.104 | filanesib -0.018 | zotarolimus -0.073 | idasanutlin 0.036 | alisertib 0.035 | [2] 0.039 | gefitinib 0.037 | [3] 0.087 | lapatinib 0.046 | pictilisib 0.106 | [4] 0.007 | crizotinib 0.106 | [5] 0.064 | [6] -0.037 | duvelisib 0.058 | gandotinib -0.095 | tozasertib -0.032 | [7] -0.038 | doramapimod -0.021 | ispinesib -0.065

RNASET2 (UniProt O00584)
Sequence of UniProt O00584 (O00584 whole entry, looked up): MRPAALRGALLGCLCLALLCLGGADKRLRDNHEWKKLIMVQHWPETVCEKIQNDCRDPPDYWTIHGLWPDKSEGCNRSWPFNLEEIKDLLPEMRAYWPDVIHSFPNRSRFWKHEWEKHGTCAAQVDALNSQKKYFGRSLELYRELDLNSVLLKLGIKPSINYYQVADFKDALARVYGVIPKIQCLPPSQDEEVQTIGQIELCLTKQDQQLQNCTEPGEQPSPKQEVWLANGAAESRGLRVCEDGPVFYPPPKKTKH
active: crizotinib -0.35
inactive: [1] 0.012 | filanesib -0.155 | zotarolimus -0.013 | idasanutlin -0.021 | alisertib -0.046 | [2] -0.097 | gefitinib -0.081 | [3] 0.035 | lapatinib -0.028 | pictilisib 0.024 | [4] 0.033 | [5] 0.027 | [6] 0.08 | duvelisib 0.045 | gandotinib 0.01 | tozasertib -0.011 | [7] -0.037 | doramapimod -0.013 | ispinesib -0.149

RNF2 (UniProt Q99496)
Sequence of UniProt Q99496 (Q99496 whole entry, looked up): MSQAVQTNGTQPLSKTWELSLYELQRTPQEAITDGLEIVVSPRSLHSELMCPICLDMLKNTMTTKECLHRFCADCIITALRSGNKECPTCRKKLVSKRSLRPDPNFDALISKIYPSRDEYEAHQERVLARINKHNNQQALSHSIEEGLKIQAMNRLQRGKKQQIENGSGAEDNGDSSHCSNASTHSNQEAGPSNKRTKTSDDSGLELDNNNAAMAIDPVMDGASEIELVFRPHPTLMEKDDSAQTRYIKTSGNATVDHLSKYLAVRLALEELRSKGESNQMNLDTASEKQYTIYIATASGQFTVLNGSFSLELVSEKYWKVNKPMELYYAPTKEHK
inactive: [1] -0.104 | filanesib 0.023 | zotarolimus 0 | idasanutlin -0.01 | alisertib -0.105 | [2] -0.04 | gefitinib 0.106 | [3] 0.039 | lapatinib 0.011 | pictilisib 0.099 | [4] 0.008 | crizotinib -0.028 | [5] -0.013 | [6] -0.105 | duvelisib -0.033 | gandotinib -0.091 | tozasertib 0.149 | [7] 0.073 | doramapimod -0.093

SEC16A isoform 5 (UniProt O15027)
inactive: [1] 0.079 | filanesib 0.037 | zotarolimus -0.01 | idasanutlin -0.021 | alisertib 0 | [2] 0.007 | gefitinib 0.046 | [3] -0.148 | lapatinib 0.017 | pictilisib -0.003 | [4] -0.032 | crizotinib -0.231 | [5] -0.113 | [6] 0.143 | duvelisib 0.004 | gandotinib 0.087 | tozasertib -0.014 | [7] 0.118 | doramapimod 0.023 | ispinesib -0.119

RRP9 (UniProt O43818)
inactive: [1] -0.011 | filanesib 0.143 | zotarolimus -0.059 | idasanutlin 0.171 | alisertib -0.14 | [2] -0.061 | gefitinib 0.027 | [3] 0.047 | lapatinib 0.037 | pictilisib -0.04 | [4] -0.05 | crizotinib 0.084 | [5] -0.2 | [6] 0.031 | duvelisib -0.029 | gandotinib 0.056 | tozasertib 0.121 | [7] -0.054 | doramapimod 0.063 | ispinesib 0.12

REL (UniProt Q04864)
Sequence of UniProt Q04864 (Q04864 whole entry, looked up): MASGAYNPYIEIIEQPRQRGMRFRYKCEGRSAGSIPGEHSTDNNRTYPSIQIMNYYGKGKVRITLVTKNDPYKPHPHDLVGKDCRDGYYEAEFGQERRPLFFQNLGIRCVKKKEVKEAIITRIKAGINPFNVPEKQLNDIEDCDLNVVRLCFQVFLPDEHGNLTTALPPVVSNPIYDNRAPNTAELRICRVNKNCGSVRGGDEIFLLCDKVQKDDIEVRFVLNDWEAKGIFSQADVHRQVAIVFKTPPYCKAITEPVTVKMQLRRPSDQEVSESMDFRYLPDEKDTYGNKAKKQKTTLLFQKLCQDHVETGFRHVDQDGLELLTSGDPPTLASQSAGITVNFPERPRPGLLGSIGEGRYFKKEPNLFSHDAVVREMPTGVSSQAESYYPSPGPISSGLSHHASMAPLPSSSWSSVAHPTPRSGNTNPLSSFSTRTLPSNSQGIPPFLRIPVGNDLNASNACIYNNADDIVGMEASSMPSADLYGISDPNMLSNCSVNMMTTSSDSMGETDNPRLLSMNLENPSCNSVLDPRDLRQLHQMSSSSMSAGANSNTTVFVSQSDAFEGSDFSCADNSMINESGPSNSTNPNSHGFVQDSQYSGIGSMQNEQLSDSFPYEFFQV
inactive: [1] -0.006 | filanesib 0.051 | zotarolimus 0.004 | idasanutlin 0.033 | alisertib 0.068 | [2] 0.062 | gefitinib 0.148 | [3] -0.086 | lapatinib -0.031 | pictilisib -0.243 | [4] 0.079 | crizotinib -0.04 | [5] 0.005 | [6] 0.02 | duvelisib -0.034 | gandotinib -0.321 | tozasertib 0.026 | [7] 0.028 | doramapimod -0.003 | ispinesib -0.088

RSF1 (UniProt Q96T23)
inactive: [1] 0.267 | filanesib -0.078 | zotarolimus 0.023 | idasanutlin -0.147 | alisertib -0.067 | [2] -0.018 | gefitinib 0.037 | [3] -0.17 | lapatinib 0.004 | pictilisib 0.114 | [4] 0.056 | crizotinib -0.054 | [5] -0.002 | [6] -0.058 | duvelisib 0.108 | gandotinib -0.104 | tozasertib 0.228 | [7] 0.194 | doramapimod 0.043 | ispinesib 0.087

RFC3 (UniProt P40938)
Sequence of UniProt P40938 (P40938 whole entry, looked up): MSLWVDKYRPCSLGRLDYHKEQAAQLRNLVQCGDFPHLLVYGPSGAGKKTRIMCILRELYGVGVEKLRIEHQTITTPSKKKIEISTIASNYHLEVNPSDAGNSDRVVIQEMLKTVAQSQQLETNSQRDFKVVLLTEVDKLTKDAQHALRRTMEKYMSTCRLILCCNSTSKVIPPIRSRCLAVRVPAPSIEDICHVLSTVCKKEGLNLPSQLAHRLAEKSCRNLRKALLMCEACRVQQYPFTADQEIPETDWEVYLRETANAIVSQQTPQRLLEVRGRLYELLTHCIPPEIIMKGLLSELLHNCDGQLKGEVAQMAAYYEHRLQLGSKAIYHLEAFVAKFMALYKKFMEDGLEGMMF
inactive: [1] 0.125 | filanesib -0.046 | zotarolimus -0.026 | idasanutlin -0.088 | alisertib -0.021 | [2] -0.042 | gefitinib 0.008 | [3] 0.024 | lapatinib 0.037 | pictilisib 0.035 | [4] 0.029 | crizotinib 0.016 | [5] 0.163 | [6] 0.071 | duvelisib 0.032 | gandotinib -0.042 | tozasertib -0.004 | [7] 0.061 | doramapimod -0.005 | ispinesib 0.067

RPS3A (UniProt P61247)
inactive: [1] -0.112 | filanesib 0.117 | zotarolimus 0.006 | idasanutlin 0.069 | alisertib -0.052 | [2] -0.009 | gefitinib -0.06 | [3] -0.152 | lapatinib 0.053 | pictilisib -0.078 | [4] -0.064 | crizotinib 0.022 | [5] -0.182 | [6] 0.196 | duvelisib -0.09 | gandotinib 0.175 | tozasertib 0.016 | [7] 0.029 | doramapimod 0.044 | ispinesib -0.072

SEPTIN5 (UniProt Q99719)
Sequence of UniProt Q99719 (Q99719 whole entry, looked up): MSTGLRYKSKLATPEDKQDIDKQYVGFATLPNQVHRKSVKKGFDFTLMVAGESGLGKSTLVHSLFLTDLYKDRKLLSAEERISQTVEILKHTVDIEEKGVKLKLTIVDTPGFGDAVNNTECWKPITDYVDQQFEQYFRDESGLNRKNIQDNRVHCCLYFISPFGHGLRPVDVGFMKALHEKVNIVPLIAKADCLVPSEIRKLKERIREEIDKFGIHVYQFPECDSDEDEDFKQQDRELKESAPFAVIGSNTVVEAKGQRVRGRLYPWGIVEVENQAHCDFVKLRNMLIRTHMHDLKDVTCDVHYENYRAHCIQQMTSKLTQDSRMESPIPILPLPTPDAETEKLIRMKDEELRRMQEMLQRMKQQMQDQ
inactive: [1] 0.034 | filanesib -0.003 | zotarolimus 0.013 | idasanutlin -0.067 | alisertib -0.044 | [2] 0 | gefitinib 0.006 | [3] 0.02 | lapatinib -0.035 | pictilisib 0.08 | [4] 0.004 | crizotinib 0.017 | [5] 0.036 | [6] -0.036 | duvelisib 0.002 | gandotinib -0.023 | tozasertib -0.008 | [7] -0.017 | doramapimod -0.017 | ispinesib 0.027

SIRT2 (UniProt Q8IXJ6)
Sequence of UniProt Q8IXJ6 (Q8IXJ6 whole entry, looked up): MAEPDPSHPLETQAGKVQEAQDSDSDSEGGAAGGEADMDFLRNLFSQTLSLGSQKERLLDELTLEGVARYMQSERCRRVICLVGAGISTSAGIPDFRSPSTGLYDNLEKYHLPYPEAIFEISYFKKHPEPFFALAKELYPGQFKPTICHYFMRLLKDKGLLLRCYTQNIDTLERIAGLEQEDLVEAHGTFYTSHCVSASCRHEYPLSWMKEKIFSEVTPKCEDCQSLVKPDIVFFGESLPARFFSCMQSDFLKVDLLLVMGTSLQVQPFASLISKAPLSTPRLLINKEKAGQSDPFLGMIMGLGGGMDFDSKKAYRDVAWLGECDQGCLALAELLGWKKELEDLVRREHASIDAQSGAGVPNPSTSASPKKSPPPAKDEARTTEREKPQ
inactive: [1] 0.083 | filanesib -0.02 | zotarolimus -0.029 | idasanutlin 0.016 | alisertib 0.036 | [2] -0.012 | gefitinib 0.069 | [3] 0.017 | lapatinib 0.065 | pictilisib 0.168 | [4] 0.042 | crizotinib -0.015 | [5] -0.002 | [6] 0.072 | duvelisib -0.048 | gandotinib 0.002 | tozasertib -0.099 | [7] -0.032 | doramapimod -0.009 | ispinesib -0.001

SACM1L (UniProt Q9NTJ5)
Sequence of UniProt Q9NTJ5 (Q9NTJ5 whole entry, looked up): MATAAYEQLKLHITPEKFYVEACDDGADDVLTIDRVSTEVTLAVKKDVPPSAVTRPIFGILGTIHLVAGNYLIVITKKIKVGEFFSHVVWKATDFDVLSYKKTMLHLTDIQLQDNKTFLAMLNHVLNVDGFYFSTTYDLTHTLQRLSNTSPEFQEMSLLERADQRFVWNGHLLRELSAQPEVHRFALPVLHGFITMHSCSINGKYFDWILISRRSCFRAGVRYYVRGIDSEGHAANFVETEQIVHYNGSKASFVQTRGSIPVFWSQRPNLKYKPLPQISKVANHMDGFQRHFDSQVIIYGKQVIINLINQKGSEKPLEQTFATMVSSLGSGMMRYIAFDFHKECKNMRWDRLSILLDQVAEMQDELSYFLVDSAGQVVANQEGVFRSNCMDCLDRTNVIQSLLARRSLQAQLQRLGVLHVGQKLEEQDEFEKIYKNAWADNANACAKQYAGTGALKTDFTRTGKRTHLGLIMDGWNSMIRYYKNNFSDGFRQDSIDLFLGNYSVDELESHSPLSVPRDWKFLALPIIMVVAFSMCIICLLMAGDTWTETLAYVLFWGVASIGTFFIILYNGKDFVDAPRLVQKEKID
inactive: [1] 0.044 | filanesib -0.081 | zotarolimus 0.029 | idasanutlin -0.027 | alisertib -0.05 | [2] -0.039 | gefitinib 0.086 | [3] 0.023 | lapatinib 0.028 | pictilisib -0.038 | [4] 0.026 | crizotinib 0 | [5] 0.062 | [6] -0.094 | duvelisib 0.031 | gandotinib -0.065 | tozasertib 0.058 | [7] 0.005 | doramapimod -0.055 | ispinesib -0.096

Source: the supplement of paper PMC10849652
